Test results taken from PubChem BioAssay (EPA / NIEHS).
Results filed as inconclusive are left out. Active and inactive are the calls of the source. The calls were made as follows: active = hit-call score of the fitted dose curve at least 0.9, where 1 is the maximum; inconclusive = response in the unintended direction; inactive = score below 0.9.

Assays:
[1] = molecular target: Nuclear receptor subfamily 1 group I member 2 (Homo sapiens) (UniProt O75469); experiment: NVS_NR_hPXR: NovaScreen (NVS) Nuclear Receptor Binding Assay for human Pregnane X Receptor (PXR) (AID 2283365);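 also: a drop in FRET signal versus DMSO baseline means the compound binds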
Chain of Nuclear receptor subfamily 1 group I member 2 (Homo sapiens) (O75469 whole entry, looked up): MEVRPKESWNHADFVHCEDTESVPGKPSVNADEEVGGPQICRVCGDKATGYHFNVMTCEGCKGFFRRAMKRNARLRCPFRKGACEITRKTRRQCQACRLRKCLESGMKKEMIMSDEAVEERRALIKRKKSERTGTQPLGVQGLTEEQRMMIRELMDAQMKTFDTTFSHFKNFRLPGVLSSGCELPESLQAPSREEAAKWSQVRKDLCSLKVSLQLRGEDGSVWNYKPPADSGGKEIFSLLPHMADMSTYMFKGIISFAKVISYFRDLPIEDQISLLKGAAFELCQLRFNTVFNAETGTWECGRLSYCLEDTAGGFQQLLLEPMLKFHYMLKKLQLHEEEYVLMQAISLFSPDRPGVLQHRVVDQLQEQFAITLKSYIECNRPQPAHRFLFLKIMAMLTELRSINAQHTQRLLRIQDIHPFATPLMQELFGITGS
Summary of the method: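 TR-FRET signal read at 2 h in a cell-free human PXR binding format. DMSO served as negative control and baseline; activity scored as signal loss. Single-concentration duplicate screen (25 uM), then concentration-response follow-up.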

[2] = molecular target: human Thyroid Receptor Alpha (TRa), THRA (gene 7067) (UniProt P10827); experiment: NVS_NR_hTRa_Antagonist: NovaScreen (NVS) Nuclear Receptor Binding Assay for human Thyroid Receptor Alpha Antagonism (TRa) (AID 2283362);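 also: activity is loss of signal relative to DMSO baseline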
Chain of human Thyroid Receptor Alpha (TRa), THRA (gene 7067) (P10827 whole entry, looked up): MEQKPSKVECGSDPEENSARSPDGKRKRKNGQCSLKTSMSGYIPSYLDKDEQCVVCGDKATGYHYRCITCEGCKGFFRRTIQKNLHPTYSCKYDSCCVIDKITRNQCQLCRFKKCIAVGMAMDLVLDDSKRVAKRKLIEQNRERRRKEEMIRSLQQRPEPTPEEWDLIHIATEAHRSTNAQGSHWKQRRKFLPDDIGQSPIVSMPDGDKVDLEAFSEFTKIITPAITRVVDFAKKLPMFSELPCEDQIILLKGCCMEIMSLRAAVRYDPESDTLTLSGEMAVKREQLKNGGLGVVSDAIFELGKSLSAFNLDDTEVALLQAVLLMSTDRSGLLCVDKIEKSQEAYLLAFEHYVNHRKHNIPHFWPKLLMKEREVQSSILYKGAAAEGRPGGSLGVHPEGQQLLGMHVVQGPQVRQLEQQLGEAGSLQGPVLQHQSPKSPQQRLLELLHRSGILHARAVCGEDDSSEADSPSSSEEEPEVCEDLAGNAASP
Summary of the method: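 AlphaLISA chemiluminescent immunoassay readout, taken 1 h post-dosing in a cell-free system with extracted protein. Activity was scored as signal loss against DMSO negative control, from duplicate single-concentration (25 uM) testing followed by concentration-response follow-up.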

[3] = molecular target: guinea pig Sigma Receptor, Non-selective Binding, SIGMAR1 (gene 100135589) (UniProt Q60492); experiment: NVS_OR_gSIGMA_NonSelective: NovaScreen (NVS) Nuclear Receptor Binding Assay for guinea pig Sigma Receptor, Non-selective Binding (AID 2283367)
Chain of guinea pig Sigma Receptor, Non-selective Binding, SIGMAR1 (gene 100135589) (Q60492 whole entry, looked up): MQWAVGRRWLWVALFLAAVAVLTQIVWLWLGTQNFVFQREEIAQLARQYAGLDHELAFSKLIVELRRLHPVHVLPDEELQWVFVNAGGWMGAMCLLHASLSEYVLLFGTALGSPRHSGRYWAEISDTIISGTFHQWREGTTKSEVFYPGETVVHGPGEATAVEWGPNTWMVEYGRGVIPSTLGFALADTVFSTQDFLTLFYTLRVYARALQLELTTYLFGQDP
Summary of the method: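 Guinea pig brain membrane sigma sites were labelled with a radioligand, and bound radioactivity was counted after filtration 1 h post-dose. Compounds were screened at 25 uM in duplicate, then retested as concentration series when active.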

[4] = system: guinea pig Dopamine Transporter (DAT), gene 100714898; experiment: NVS_TR_gDAT: NovaScreen (NVS) Transporter Assay for guinea pig Dopamine Transporter (DAT) (AID 2283369);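 also: active compounds lower bound radioligand signal relative to DMSO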
Summary of the method: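 Cell-free striatal membrane prep (guinea pig), 2 h exposure, filtration + scintillation readout of radioligand binding. Single-point 25 uM duplicate; actives rerun singleton, top conc 50 uM.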

[5] = molecular target: Peroxisome proliferator-activated receptor gamma (Homo sapiens) (UniProt P37231); experiment: NVS_NR_hPPARg: NovaScreen (NVS) Nuclear Receptor Binding Assay for human Peroxisome Proliferator-activated Receptor gamma (PPARg) (AID 2283370)
Chain of Peroxisome proliferator-activated receptor gamma (Homo sapiens) (P37231 whole entry, looked up): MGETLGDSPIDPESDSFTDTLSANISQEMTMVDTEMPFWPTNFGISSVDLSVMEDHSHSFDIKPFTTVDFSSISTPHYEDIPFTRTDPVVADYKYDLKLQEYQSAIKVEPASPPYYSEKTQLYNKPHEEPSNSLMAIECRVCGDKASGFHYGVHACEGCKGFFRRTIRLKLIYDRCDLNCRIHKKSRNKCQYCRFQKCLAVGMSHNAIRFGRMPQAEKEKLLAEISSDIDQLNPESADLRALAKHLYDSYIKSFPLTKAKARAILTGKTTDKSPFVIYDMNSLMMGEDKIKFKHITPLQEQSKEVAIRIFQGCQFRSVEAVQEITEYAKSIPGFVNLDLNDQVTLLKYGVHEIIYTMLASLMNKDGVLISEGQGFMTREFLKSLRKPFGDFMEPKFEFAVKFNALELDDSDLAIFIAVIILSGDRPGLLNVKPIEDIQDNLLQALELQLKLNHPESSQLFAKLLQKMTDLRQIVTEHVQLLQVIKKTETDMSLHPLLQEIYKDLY
Summary of the method: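 FP read-out, 2 h post-dose, cell-free extracted receptor protein. Signal loss vs DMSO negative control = binding activity. Single-conc duplicate HTS at 25 uM; concentration-response follow-up for actives.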

[6] = system: rat Norepinephrine Transporter (NET), gene 83511; experiment: NVS_TR_rNET: NovaScreen (NVS) Transporter Assay for rat Norepinephrine Transporter (NET) (AID 2283373)
Summary of the method: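 Competitive radioligand displacement at the rat NET using forebrain membrane preparations, 1 h incubation, filter-based scintillation readout. Primary testing in duplicate at a single 25 uM concentration; confirmed actives retested across concentrations.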

[7] = molecular target: Glucocorticoid receptor (Homo sapiens) (UniProt P04150); experiment: NVS_NR_hGR: NovaScreen (NVS) Nuclear Receptor Binding Assay for human Glucocorticoid Receptor (GR) (AID 2283363);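 as to AC50: activity is loss of specific radioligand binding signal relative to DMSO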
Chain of Glucocorticoid receptor (Homo sapiens) (P04150 whole entry, looked up): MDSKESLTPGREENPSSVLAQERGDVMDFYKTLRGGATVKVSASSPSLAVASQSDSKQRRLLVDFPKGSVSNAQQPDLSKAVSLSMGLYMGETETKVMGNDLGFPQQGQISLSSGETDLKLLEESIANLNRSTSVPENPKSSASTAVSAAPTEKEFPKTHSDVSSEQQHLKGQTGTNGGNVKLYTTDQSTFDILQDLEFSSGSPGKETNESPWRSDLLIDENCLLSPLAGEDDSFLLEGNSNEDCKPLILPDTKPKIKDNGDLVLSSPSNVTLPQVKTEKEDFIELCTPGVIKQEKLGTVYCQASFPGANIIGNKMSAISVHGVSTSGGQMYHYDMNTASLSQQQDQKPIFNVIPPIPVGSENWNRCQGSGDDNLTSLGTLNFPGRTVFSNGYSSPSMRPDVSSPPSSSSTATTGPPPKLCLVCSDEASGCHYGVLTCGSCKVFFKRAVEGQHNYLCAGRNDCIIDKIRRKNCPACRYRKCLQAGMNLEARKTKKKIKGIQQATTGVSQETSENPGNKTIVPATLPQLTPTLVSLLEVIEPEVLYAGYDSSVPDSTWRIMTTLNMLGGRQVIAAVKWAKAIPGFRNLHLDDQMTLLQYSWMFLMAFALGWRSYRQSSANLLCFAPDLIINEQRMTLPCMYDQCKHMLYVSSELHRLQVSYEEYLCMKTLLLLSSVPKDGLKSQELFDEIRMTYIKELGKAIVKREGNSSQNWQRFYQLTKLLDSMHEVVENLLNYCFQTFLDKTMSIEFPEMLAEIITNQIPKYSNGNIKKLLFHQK
Summary of the method: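 Compounds first tested in duplicate at 25 uM, actives followed up in concentration series. Binding to extracted GR protein measured as competitive radioligand displacement, filter scintillation read 16 h post-dosing, normalised to DMSO.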

[8] = molecular target: human Adenosine Transporter (Adot), SLC29A1 (gene 2030) (UniProt Q99808); experiment: NVS_TR_hAdoT: NovaScreen (NVS) Transporter Assay for human Adenosine Transporter (Adot) (AID 2283368)
Chain of human Adenosine Transporter (Adot), SLC29A1 (gene 2030) (Q99808 whole entry, looked up): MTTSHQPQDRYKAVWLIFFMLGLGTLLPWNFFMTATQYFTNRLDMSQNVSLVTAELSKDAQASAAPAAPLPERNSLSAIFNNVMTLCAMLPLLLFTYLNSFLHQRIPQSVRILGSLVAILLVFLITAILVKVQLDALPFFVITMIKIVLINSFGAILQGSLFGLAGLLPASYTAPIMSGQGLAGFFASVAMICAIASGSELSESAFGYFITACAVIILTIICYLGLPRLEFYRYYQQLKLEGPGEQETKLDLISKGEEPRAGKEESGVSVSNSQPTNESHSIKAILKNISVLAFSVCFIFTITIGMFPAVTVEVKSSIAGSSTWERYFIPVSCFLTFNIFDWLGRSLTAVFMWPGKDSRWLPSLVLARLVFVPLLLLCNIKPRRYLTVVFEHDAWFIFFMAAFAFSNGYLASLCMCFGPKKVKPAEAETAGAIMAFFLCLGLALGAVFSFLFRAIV
Summary of the method: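 Binding displacement on U937 extracted protein, read 1 h post-dose by filtration and scintillation counting. Primary duplicate test at 25 uM, then singleton concentration series with 50 uM top; DMSO baseline.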

[9] = molecular target: human Serotonin Transporter (SERT), SLC6A4 (gene 6532) (UniProt P31645); experiment: NVS_TR_hSERT: NovaScreen (NVS) Transporter Assay for human Serotonin Transporter (SERT) (AID 2283372)
Chain of human Serotonin Transporter (SERT), SLC6A4 (gene 6532) (P31645 whole entry, looked up): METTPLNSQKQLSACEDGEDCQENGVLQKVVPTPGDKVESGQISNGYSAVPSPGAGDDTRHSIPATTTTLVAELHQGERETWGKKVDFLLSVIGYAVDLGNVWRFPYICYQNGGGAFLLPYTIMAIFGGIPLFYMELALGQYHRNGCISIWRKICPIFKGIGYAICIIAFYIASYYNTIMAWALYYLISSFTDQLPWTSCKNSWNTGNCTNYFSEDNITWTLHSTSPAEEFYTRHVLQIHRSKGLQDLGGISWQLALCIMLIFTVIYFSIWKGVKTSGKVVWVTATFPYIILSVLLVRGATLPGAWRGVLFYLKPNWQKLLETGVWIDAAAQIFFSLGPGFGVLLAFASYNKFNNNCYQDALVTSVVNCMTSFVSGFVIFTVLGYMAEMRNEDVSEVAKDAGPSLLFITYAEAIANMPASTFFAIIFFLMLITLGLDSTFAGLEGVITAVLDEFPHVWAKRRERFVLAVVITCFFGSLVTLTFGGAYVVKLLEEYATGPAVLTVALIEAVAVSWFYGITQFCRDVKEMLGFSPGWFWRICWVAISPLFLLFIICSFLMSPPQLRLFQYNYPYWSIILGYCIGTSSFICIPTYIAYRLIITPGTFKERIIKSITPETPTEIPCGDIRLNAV
Summary of the method: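 Human platelet membrane preparation; displacement of radioligand from serotonin transporter measured after 1 h by filtration and scintillation counting. Single 25 uM duplicate screen, then concentration series for actives, with DMSO as negative baseline.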

[10] = molecular target: rat Androgen Receptor (AR), Ar (gene 24208) (UniProt P15207); experiment: NVS_NR_rAR: NovaScreen (NVS) Nuclear Receptor Binding Assay for rat Androgen Receptor (AR) (AID 2283366)
Chain of rat Androgen Receptor (AR), Ar (gene 24208) (P15207 whole entry, looked up): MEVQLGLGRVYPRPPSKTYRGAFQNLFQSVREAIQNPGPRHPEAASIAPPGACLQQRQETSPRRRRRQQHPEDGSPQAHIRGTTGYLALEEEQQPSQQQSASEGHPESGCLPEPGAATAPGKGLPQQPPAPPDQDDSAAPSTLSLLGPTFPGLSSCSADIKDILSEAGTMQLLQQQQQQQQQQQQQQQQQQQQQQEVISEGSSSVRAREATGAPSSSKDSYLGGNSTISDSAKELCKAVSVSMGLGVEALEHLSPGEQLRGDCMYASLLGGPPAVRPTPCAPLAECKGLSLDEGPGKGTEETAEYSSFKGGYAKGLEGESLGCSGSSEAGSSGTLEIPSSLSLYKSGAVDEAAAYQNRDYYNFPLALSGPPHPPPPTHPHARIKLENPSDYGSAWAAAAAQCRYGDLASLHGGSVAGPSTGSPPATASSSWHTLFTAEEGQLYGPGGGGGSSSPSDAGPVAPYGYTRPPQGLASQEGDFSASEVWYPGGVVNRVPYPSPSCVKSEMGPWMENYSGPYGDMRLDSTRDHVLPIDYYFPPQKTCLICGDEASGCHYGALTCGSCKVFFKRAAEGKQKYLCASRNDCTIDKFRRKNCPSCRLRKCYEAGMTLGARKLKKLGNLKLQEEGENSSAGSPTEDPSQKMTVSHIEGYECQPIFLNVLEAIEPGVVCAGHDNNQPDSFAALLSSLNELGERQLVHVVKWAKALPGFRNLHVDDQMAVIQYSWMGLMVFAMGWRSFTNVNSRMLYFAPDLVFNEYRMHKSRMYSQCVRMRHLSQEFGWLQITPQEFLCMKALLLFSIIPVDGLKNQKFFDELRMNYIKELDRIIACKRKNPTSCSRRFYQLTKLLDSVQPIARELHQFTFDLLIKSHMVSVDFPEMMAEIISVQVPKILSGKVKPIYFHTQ
Summary of the method: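 Actives from a duplicate single-concentration (25 uM) primary run went on to concentration series. Displacement of radioligand was counted by filtration and scintillation, 18 h post-dose, using prostate extracts from testosterone-pretreated rats, with DMSO as baseline.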

In the case of `Nc1cccc(N)c1`, the outcome [1] is reported as “inactive”.

For `COc1cccc(-c2ccc(/C=C\CN3CCCCCC3)cc2Cl)c1`, the outcome [2] was “inactive”, the outcome [1] was “inactive” and the AC50 [3] was 0.0104 µM (active). The AC50 [4] was 14.5 µM (active), the outcome [5] was “inactive” and the AC50 [6] was 9.83 µM (active).

In the case of `NC(=O)NO`, the outcome [1] is reported as “inactive”.

In the case of `CC1(C)C(=O)N(Br)C(=O)N1Br`, the outcome [1] is reported as “inactive” and the outcome [5] is reported as “inactive”.

In the case of `Cn1c(=O)cc(Oc2ccc(F)cc2F)c2cnc(NCC(C)(C)O)nc21`, the AC50 [7] is reported as 2.48 µM (active), the outcome [3] is reported as “inactive” and the AC50 [8] is reported as 25 µM (active). For the same molecule, the AC50 [5] was 32.4 µM (active).

`CCn1nc(Cc2ccccc2)cc1C1CCN(C[C@H]2C[C@H](N(C)[C@@H](C(=O)O)C(C)C)C[C@@H]2c2cccc(F)c2)CC1` was tested, and the outcome [7] was “inactive” and the AC50 [4] was 13.8 µM (active).

For `C=CCCCCCCCCC(=O)O`, the outcome [1] was “inactive”.

`On1ccccc1=S` was tested, and the AC50 [2] was 9.11 µM (active).

`Cc1[nH]cnc1C[C@H]1CCc2c(C)c3ccccc3n2C1=O` was tested, and the outcome [2] was “inactive”, the AC50 [3] was 10 µM (active) and the AC50 [4] was 12.7 µM (active). For the same molecule, the AC50 [9] was 8.03 µM (active) and the AC50 [6] was 8.58 µM (active).

With `O=C(O)c1cccc(N(Cc2cccnc2)c2ccc(OC(F)F)c(OC(F)F)c2)c1` the outcome [10] was “inactive” and the AC50 [5] was 25 µM (active).

With `O=C(O)c1cc(N=Nc2ccc(S(=O)(=O)Nc3ccccn3)cc2)ccc1O` the outcome [1] was “inactive” and the outcome [5] was “inactive”.

In the case of `O=C(OC[C@H]1O[C@@H](OC(=O)c2cc(O)c(O)c(OC(=O)c3cc(O)c(O)c(O)c3)c2)[C@H](OC(=O)c2cc(O)c(O)c(OC(=O)c3cc(O)c(O)c(O)c3)c2)[C@@H](OC(=O)c2cc(O)c(O)c(OC(=O)c3cc(O)c(O)c(O)c3)c2)[C@@H]1OC(=O)c1cc(O)c(O)c(OC(=O)c2cc(O)c(O)c(O)c2)c1)c1cc(O)c(O)c(OC(=O)c2cc(O)c(O)c(O)c2)c1`, the AC50 [7] is reported as 0.533 µM (active), the AC50 [8] is reported as 3.15 µM (active) and the outcome [4] is reported as “inactive”.
